Compound activity deposited in PubChem by several laboratories.
Compounds with a hit are over-represented: about 2.2% of the library has one in this group of screens.
LGR2 antag = inhibitors of bursicon-induced LGR2 CRE-luciferase signal, primary screen, cell-based, HEK293, CRE-luciferase reporter, bursicon stimulation. AID 720647, 2013. inhibition, % at 9.99 µM. Drosophila bursicon receptor LGR2 (rickets). actives 0.35% (n = 380,000). bursicon-stimulated, 4 h;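 active = drop in luminescence signal, shown as inhibition above about 50% in the replicate tests, limit read from the data, passing the limit was not always enough; inconclusive = probably only some replicates passing the limit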;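 note: agonist challenge used bursicon conditioned medium at about half maximal strength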
TWEAK Fn14 block = inhibitors of TWEAK-Fn14 signaling, primary screen, luciferase reporter cells, uHTS; actives 2% (n = 360,000); inhibition, % at 10 µM; TWEAK-stimulated Fn14 reporter cells, luciferase luminescence, 8 h; in the data active = inhibition above about 50%
HSP90 inh = HSP90 inhibitors, primary screen, cell lysate, luminescence. Heat shock protein HSP 90 (rabbit reticulocyte lysate; luciferase refolding). Rabbit reticulocyte lysate, luciferase refolding luminescence, 3 h. inhibition, % at 5.6 µM. actives 0.91% (n = 290,000). AID 1789, 2009;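 active = inhibition above the screen-wide mean plus 3 SD, computed separately per campaign, cut at about 16% in these data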;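 note: 0% = DMSO wells and 100% = 60 µM geldanamycin wells; inhibitors lower the luminescence because luciferase stays unfolded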
TROY signal inh = inhibitors of TROY-driven NF-kB signaling, primary screen, Q293 LMP1-TROYcd cells, NF-kB luciferase, uHTS; Q293 LMP1-TROYcd NF-kB luciferase reporter, 4 h; inhibition, % at 10 µM; actives 0.98% (n = 360,000); AID 1347056, 2019;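 active = compounds whose plate-normalised and pattern-corrected inhibition of the luciferase reporter signal at the single screening dose is 50% or more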
HSP90 confirm = HSP90 inhibitors, confirmation, cell lysate, luminescence; shares compounds with HSP90 inh; actives 64% (n = 2,300); rabbit reticulocyte lysate, luciferase refolding luminescence, 3 h; inhibition, % at 5.9 µM; in the data active = inhibition above about 18%;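 note: 0% = vehicle wells and 100% = reference inhibitor wells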
FLuc counter = firefly luciferase inhibitors, HSP90 counter-screen, confirmation, artefact control for HSP90 inhibitor project, biochemical, luminescence, triplicate | shares compounds with HSP90 inh | purified native firefly luciferase | inhibition, % at 5.9 µM | actives 48% (n = 2,300);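 active = inhibition above the mean inhibition of all tested sample wells plus 3 SD, cut at about 10% in these data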;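 note: 0% = DMSO with luciferase and 100% = wells lacking luciferase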
Target sequence (P08659 whole entry, looked up): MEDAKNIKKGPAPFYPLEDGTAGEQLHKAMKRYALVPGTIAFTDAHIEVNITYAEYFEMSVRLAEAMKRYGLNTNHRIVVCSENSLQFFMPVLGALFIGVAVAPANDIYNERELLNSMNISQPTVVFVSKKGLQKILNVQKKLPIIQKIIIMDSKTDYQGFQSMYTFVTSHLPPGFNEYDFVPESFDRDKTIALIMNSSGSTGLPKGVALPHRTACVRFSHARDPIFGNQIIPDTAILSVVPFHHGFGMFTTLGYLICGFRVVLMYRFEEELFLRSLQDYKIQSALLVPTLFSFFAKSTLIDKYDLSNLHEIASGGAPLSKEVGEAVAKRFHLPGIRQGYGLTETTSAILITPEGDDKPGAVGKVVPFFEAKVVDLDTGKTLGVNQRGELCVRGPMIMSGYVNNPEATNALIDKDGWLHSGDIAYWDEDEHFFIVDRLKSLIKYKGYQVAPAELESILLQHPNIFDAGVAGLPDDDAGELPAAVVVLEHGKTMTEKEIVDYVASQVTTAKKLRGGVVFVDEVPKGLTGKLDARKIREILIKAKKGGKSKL
Starred values were filed as active, the others as inactive; ? = inconclusive; nt = not tested or not shown.

SMILES	LGR2 antag	TWEAK Fn14 block	HSP90 inh	TROY signal inh	HSP90 confirm	FLuc counter
CC1CCN(c2nc3ccc(C(=O)O)cc3s2)CC1	nt	96*	97*	34	100*	92*
CCc1nnc(NC(=O)CSc2nc(C)c3c(c2C#N)CCCC3)s1	23	58*	21*	65*	7	0
O=C(CN1C(=O)c2ccccc2S1(=O)=O)c1ccc2c(c1)OCCO2	103*	104*	57*	83*	68*	-8
CC1(C)CC(NC(=O)c2ccc(F)cc2)CC(C)(C)N1	-16	3	nt	-1	nt	nt
CCCc1ccc(-c2cc(C(=O)N3CCN(c4ccccn4)CC3)c3ccccc3n2)cc1	37	32	38*	48	43*	12*
O=C(Nc1nccs1)c1cn2ccccc2n1	14	34	33*	6	54*	43*
CSc1nc(N)c2c3c(sc2n1)COC(C(C)C)C3 (stereo not given)	nt	6	0	7	nt	nt
COc1ccc2c3c([nH]c2c1)[C@@H](CO)N(C(=O)Nc1ccccc1F)CC31CN(C(=O)c2ccccc2F)C1	-6	nt	nt	nt	nt	nt
Clc1ccc(-c2csc(NNC3=NCCCCC3)n2)cc1	nt	-7	1	-21	nt	nt
CC1(C)CCc2cc(-c3ccnc(=S)[nH]3)ccc2O1	nt	62*	18*	50	9	-17
CC1CCN(C(=O)c2cc(-c3ccc4c(c3)OCO4)on2)CC1	-16	53*	20*	-24	39*	28*
Cc1ccc(N2Cc3ccccc3C2=O)cc1	1	53*	31*	-14	37*	28*
COc1ccc(C(=O)Nc2ccc(C)cn2)c(OC)c1	nt	102*	88*	76*	88*	82*
Cc1cccc(C)c1NC(=O)Cn1cnc2c(=O)n(C)c(=O)n(C)c21	nt	4	1	0	nt	nt
O=C(Nc1nc2ccccc2[nH]1)NC1CCCCC1	-17	49	23*	22	24*	6
COc1cc2cccc(OC)c(=O)c2c(O)c1OC	7	-41	-4	-22	nt	nt
COc1cccc(NC(=O)N[C@@H]2C=C[C@@H](CC(=O)N3CCCCC3)O[C@H]2CO)c1	5	nt	nt	nt	nt	nt
COc1ccc(N2CCN(/C(=N\S(=O)(=O)c3ccccc3)Nc3nc(C)cc(C)n3)CC2)cc1	nt	3	39*	-22	-4	-6
CC(=O)N1[C@@H]2Cn3c(ccc(C4=CCCC4)c3=O)[C@H]1[C@@H](C(=O)NC1CCCC1)[C@@H]2CO	-9	nt	nt	nt	nt	nt
Cc1cc(NC(=O)c2ccc3nccnc3c2)ccc1Br	-47	21	nt	-2	nt	nt
Cc1ccc2nc(Cl)c(/C=N/Nc3ccc(C(=O)O)cc3)cc2c1	-71	51*	29*	26	18*	-10
O=C(C[C@H]1CC[C@H](NC(=O)C2CCOCC2)[C@@H](CO)O1)Nc1ccc(-c2ccccc2)cc1	8	nt	nt	nt	nt	nt
CN(C)c1ccc(/C=C2\SC(N3CCCCC3)=NC2=O)cc1	45	83*	45*	74*	55*	60*
C[C@H](CO)N1C[C@H](C)[C@@H](CN(C)S(=O)(=O)c2ccccc2)Oc2ccc(NS(C)(=O)=O)cc2CC1=O	16	nt	nt	nt	nt	nt
O=C(c1ccc(F)cc1)N1C[C@@H]2N[C@H](C1)C2c1ccc(-c2ccccc2F)cc1 (stereo not given in full)	12	nt	nt	nt	nt	nt
SMILES	LGR2 antag	TWEAK Fn14 block	HSP90 inh	TROY signal inh	HSP90 confirm	FLuc counter
Cn1cc(/C=C/C(=O)c2ccccc2)c2ccccc21	nt	71*	20*	21	36*	45*
CC(NC(=O)COc1cccnc1[N+](=O)[O-])c1ccc(F)cc1 (stereo not given)	12	-10	30*	-10	3	-6
CCCc1nn(C)c(C(=O)Nc2ccccc2)c1Cl	31	81*	36*	76*	52*	54*
CCCCN(C)CCCNC(=O)c1cn(CC)c2ccc(S(=O)(=O)N3CCc4ccccc4C3)cc2c1=O	8	3	3	21	nt	nt
C[C@@H]1CCCCO[C@H](CN(C)S(C)(=O)=O)[C@@H](C)CN([C@@H](C)CO)C(=O)c2cc(N(C)C)ccc2O1	-8	nt	nt	nt	nt	nt
CCOC(=O)/C(=N\Nc1ncnc2ccccc12)c1ccc(OC)cc1	-13	41	18*	-19	23*	-28
C[C@H](CO)N1C[C@H](C)[C@@H](CN(C)C(=O)Nc2cccc3ccccc23)Oc2ccc(NC(=O)Nc3ccc(F)cc3)cc2CC1=O	10	nt	nt	nt	nt	nt
Cc1cc(C)n(C(=O)c2c([N+](=O)[O-])cnn2C)n1	nt	12	72*	11	-4	-10
CCCCn1c(NC(C)=O)c(C#N)c2nc3ccccc3nc21	nt	-1	24*	12	3	-2
Cc1[nH]nc2c1C1(CCN(C(=O)OCc3ccccc3)CC1)C(C#N)=C(N)O2	nt	7	24*	13	7	4
COC(=O)C1=C(C)NC(C)=C(C(=O)OC)C1c1ccc2ccccc2n1	nt	8	2	-5	nt	nt
CC(=O)/C(N=Nc1cccc(C(F)(F)F)c1)=C(\C)O	nt	15	2	-3	nt	nt
CCOc1ccc2c(c1)C(C)=CC(C)(C)N2S(=O)(=O)c1ccc(C)cc1	-4	35	30*	14	12	4
O=C1CCN(Cc2ccccc2)CCN1CCOc1ccccc1	-52	48	17*	46	13	21*
CC(C)(C)c1ccc(C(=O)Nc2nnc(SCC(=O)NCC3CCCO3)s2)cc1 (stereo not given)	-46	71*	36*	6	54*	45*
CCN1CCN(/C=N/c2nc3c(s2)CCCC3)CC1	80*	96*	65*	86*	72*	42*
Cc1ccc(-c2csc(Cc3nc(-c4cc5ccccc5oc4=O)cs3)n2)cc1	-3	23	2	-65	nt	nt
Cc1nnc(N2C(=O)C(=O)/C(=C(\O)c3ccc4c(c3)CC(C)O4)C2c2ccccc2)s1 (stereo not given)	0	35	26*	57*	17*	26*
Cc1c(C(=O)N(C)C)sc2nc(-c3ccccn3)[nH]c(=O)c12	nt	9	-8	-33	nt	nt
O=C(NNc1nc2ccccc2s1)Nc1ccccc1	nt	27	6	46	nt	nt
COc1ccc2c(c1OC)C(=O)OC2	nt	-4	-3	-5	nt	nt
